{"source": "paper PMC7862700", "about": "“An all-to-all approach to the identification of sequence-specific readers for epigenetic DNA modifications on cytosine”", "test_in_all_cases": "DAPPL (digital affinity profiling via proximity ligation, sequencing); 10 mM Tris-HCl pH 7.5, 50 mM NaCl, 1 mM DTT, 4% glycerol, room temperature, 30 min; GST-TFs on glutathione beads, 16-mer random dsDNA library, 0.1% formaldehyde crosslink after washing; high values mean tight binding", "settings_in_all_cases": "protein: recombinant; tags: N-terminal GST; dsDNA, one strand shown", "key": {"ETV1": {"biological_target": "ETV1 (Homo sapiens, UniProt P50549 1-477)", "sequence (P50549 whole entry, the tested form may be a part)": "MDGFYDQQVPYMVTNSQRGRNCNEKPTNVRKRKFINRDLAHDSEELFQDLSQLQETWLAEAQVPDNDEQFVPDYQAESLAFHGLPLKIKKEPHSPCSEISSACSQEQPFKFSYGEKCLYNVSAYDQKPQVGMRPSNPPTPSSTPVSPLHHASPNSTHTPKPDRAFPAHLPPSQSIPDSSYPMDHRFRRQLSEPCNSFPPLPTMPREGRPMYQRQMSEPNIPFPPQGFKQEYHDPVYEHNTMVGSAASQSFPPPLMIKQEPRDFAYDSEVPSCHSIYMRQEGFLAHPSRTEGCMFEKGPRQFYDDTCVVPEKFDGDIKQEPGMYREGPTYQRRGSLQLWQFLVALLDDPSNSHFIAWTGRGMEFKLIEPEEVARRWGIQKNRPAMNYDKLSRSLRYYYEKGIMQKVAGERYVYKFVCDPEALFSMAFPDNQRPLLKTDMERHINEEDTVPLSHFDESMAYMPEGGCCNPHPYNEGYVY", "procedure,_shortened": "(§1)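 Beads coated with glutathione captured GST-fused human transcription factors that had been expressed in yeast, and the factors were then given DNA barcodes and pooled with a tag-only sample. The pools were incubated with 200 nmole of a random double-stranded 16-mer DNA library in Tris/NaCl/DTT/glycerol buffer for 30 min at room temperature, washed, crosslinked with 0.1% formaldehyde and proximity-ligated with BsaI/T4 ligase at 37 °C for 1 h. PCR amplification and Illumina NextSeq500 sequencing came last. Binding signal is each hexamer's read frequency for a factor divided by its frequency for the tag-only sample.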"}, "ERF": {"biological_target": "T1, ERF (Homo sapiens, UniProt P50548 1-548)", "T1 sequence": "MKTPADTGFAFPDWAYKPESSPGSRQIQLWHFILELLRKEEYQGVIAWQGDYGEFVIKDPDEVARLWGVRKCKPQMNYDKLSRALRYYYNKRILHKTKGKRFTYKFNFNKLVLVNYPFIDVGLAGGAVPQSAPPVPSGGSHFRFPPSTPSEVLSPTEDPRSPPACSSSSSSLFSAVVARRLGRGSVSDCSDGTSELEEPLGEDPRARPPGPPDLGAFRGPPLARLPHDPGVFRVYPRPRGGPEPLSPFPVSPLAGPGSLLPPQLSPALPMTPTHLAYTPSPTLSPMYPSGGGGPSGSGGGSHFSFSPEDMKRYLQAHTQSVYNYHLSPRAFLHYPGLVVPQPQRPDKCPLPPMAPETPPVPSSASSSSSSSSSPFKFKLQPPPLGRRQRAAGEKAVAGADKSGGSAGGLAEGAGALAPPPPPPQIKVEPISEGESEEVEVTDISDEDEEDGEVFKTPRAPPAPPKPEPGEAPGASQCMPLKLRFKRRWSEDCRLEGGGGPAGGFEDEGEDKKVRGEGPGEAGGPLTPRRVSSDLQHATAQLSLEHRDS", "procedure,_shortened": "as §1"}, "ETV3L": {"biological_target": "T2, ETV3L (Homo sapiens, UniProt Q6ZN32 1-361)", "T2 sequence": "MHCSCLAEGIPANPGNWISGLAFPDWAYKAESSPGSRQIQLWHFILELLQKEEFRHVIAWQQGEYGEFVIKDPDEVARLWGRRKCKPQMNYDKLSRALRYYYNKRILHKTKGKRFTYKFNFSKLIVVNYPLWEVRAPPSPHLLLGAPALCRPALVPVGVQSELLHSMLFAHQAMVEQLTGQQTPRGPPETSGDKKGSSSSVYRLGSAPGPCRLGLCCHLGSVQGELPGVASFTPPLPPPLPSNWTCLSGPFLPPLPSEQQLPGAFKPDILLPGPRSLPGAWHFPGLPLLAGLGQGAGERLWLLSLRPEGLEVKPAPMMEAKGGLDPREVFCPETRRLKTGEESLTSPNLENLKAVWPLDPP", "procedure,_shortened": "as §1"}, "ETS2": {"biological_target": "T3, ETS2 (Homo sapiens, UniProt P15036 1-469)", "T3 sequence": "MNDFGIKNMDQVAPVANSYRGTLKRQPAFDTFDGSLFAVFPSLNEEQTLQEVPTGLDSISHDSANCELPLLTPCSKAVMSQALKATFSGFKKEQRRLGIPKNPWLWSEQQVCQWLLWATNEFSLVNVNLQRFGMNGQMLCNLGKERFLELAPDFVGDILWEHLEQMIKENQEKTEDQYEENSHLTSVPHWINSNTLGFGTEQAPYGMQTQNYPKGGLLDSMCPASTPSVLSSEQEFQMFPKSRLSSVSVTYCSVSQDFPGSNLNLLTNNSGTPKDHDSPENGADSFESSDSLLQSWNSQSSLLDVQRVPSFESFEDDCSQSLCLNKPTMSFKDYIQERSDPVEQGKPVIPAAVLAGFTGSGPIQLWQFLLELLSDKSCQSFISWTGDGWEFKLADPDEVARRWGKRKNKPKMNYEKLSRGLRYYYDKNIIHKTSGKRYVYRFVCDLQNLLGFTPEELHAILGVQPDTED", "procedure,_shortened": "as §1"}, "SPDEF": {"biological_target": "T4, SPDEF (Homo sapiens, UniProt O95238 1-335)", "T4 sequence": "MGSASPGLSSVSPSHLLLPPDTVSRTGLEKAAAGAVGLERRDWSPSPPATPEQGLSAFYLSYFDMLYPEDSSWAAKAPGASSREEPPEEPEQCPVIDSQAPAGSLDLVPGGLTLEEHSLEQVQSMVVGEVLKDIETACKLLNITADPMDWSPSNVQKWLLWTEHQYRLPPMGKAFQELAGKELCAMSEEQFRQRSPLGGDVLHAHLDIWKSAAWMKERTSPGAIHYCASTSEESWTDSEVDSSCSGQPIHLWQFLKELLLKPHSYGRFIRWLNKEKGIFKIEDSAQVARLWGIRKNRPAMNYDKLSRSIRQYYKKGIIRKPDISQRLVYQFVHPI", "procedure,_shortened": "as §1"}, "ETV7": {"biological_target": "T5, ETV7 (Homo sapiens, UniProt Q9Y603 1-341)", "T5 sequence": "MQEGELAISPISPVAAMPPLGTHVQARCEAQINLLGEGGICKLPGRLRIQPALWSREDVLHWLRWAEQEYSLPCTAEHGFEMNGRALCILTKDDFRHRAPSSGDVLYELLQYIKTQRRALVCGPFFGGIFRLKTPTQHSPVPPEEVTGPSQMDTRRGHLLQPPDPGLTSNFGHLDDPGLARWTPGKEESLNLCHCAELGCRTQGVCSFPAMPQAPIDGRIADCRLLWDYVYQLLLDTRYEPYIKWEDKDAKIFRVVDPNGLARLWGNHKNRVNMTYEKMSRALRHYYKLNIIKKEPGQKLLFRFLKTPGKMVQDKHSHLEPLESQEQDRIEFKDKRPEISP", "procedure,_shortened": "as §1"}, "ELF5": {"biological_target": "T6, ELF5 (Homo sapiens, UniProt Q9UKW6-2 1-255)", "T6 sequence": "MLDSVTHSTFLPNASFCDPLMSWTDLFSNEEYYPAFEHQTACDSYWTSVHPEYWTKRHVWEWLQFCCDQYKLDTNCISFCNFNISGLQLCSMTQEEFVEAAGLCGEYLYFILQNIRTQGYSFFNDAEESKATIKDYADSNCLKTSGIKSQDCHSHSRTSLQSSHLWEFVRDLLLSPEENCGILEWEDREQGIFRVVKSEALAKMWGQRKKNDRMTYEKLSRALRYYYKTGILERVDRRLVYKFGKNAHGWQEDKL", "procedure,_shortened": "as §1"}, "ETV3": {"biological_target": "T7, ETV3 (Homo sapiens, UniProt P41162-2 1-143)", "T7 sequence": "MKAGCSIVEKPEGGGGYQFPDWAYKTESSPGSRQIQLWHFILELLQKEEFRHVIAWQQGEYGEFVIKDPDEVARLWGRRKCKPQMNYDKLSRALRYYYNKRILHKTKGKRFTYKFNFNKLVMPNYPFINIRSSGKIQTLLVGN", "procedure,_shortened": "as §1"}, "ETV6": {"biological_target": "ETV6 (Homo sapiens, UniProt P41212 1-452)", "sequence (P41212 whole entry)": "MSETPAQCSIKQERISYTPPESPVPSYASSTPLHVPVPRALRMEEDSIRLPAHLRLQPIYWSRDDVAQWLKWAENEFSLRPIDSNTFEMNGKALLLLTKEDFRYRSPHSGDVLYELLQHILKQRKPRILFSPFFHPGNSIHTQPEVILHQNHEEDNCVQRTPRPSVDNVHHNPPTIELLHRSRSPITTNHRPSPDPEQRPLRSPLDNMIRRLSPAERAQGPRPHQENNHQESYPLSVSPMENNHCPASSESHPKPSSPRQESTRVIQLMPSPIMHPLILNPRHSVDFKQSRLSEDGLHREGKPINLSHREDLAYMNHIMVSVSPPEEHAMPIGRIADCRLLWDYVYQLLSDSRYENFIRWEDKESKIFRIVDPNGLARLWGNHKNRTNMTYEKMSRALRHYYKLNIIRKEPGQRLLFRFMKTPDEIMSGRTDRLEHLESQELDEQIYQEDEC", "procedure,_shortened": "as §1"}}, "data": [{"sequence": "GGATTT", "values": [{"measurement": "binding signal", "setting": "ETV1", "result": "1.22 fold enrichment (6-mer frequency, TF over GST control)"}, {"measurement": "binding signal", "setting": "ERF", "result": "1.17 fold enrichment (6-mer frequency, TF over GST control)"}, {"measurement": "binding signal", "setting": "ETV3L", "result": "1.21 fold enrichment (6-mer frequency, TF over GST control)"}, {"measurement": "binding signal", "setting": "ETS2", "result": "1.24 fold enrichment (6-mer frequency, TF over GST control)"}, {"measurement": "binding signal", "setting": "SPDEF", "result": "1.57 fold enrichment (6-mer frequency, TF over GST control)"}, {"measurement": "binding signal", "setting": "ETV7", "result": "1.07 fold enrichment (6-mer frequency, TF over GST control)"}, {"measurement": "binding signal", "setting": "ELF5", "result": "1.38 fold enrichment (6-mer frequency, TF over GST control)"}, {"measurement": "binding signal", "setting": "ETV3", "result": "1.21 fold enrichment (6-mer frequency, TF over GST control)"}, {"measurement": "binding signal", "setting": "ETV6", "result": "1.3 fold enrichment (6-mer frequency, TF over GST control)"}]}]}
